Screens from PubChem BioAssay.
Rows were chosen to be rich in hits. Some 21% of all compounds tested hit in one or more screens of this group.
TDP1 cell CPT: growth inhibition of DT40 Tdp1-/-;hTDP1 cells with camptothecin (screen for TDP1 inhibitors) | chicken DT40 Tdp1-/-;hTDP1 cells + 20 nM CPT, ATP luminescence, 48 h | Potency, µM (top dose mostly 46.2 µM), for the others: at the top dose activity change, negative = growth inhibition, actives largely listed as inhibitors | hit rate 12% among 420,000; also: potency is read from the fitted curve at half-maximal effect; % is scaled to controls: 0 for no effect and ±100 for the full control effect; nearly all actives have a fitted effect of over 55% in size
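Chicken DT40 Tdp1-/- cells stably complemented with human TDP1 were seeded at 400 cells/well in medium containing 20 nM camptothecin, exposed to pin-transferred compounds, and grown at 37 °C for at least 48 hr. Viability was read as ATP luminescence.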
D3 antag: D3 dopamine receptor (human) antagonism. D3R cells, DiscoveRx beta-arrestin luminescence, antagonist mode; stronger effect = lower value. max response, negative = inhibition, %. hit rate 2.5% among 360,000; in the data active = max response below about -50%; inconclusive = no clear call, values can overlap the other calls; also: % is scaled to controls: 0 for no effect and ±100 for the full control effect
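Cells plated overnight at 1500 cells/well, then exposed to library compounds with dopamine controls for 90 minutes at 37 degrees C. DiscoveRx reagent added for 30–60 minutes at room temperature; luminescence read, quantitative HTS format.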
DRD3 agonist: activates the human D3 dopamine receptor; D3R DiscoveRx beta-arrestin cells, luminescence, 90 min; max activation, %; hit rate 0.58% among 410,000; in the data active = max activation above about 30%; also: 0% is about no effect
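Agonist mode: compounds and dopamine controls were applied to plated cells for 90 min at 37 degrees C after an overnight attachment at 1500 cells/well. Luminescent read-out followed 30 - 60 minutes at room temperature with DiscoveRx detection reagent.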
ClpP mod: qHTS Assay for Activators of ClpP. ATP-dependent Clp protease proteolytic subunit (Bacillus subtilis (strain 168)), P80244. purified B. subtilis ClpP, FRET peptide cleavage, 20 min. Potency, µM (highest dose often 57.5 µM), inactives show at the highest dose activity change, negative = active. hit rate 1.9% among 340,000. AID 651965, 2013; active = well fitted falling curve with a large enough effect; inconclusive = small, poorly fitted or top-dose-only effect; inactive = no such curve, though single readings can be large or run the other way; also: potency is read from the fitted curve at half-maximal effect; the source files actives as falling curves though it sought activators and does not explain the sign; nearly all actives have a fitted effect of over 65% in size
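ClpP 10 microg/mL final, pH 8 Tris/KCl buffer with BSA, glycerol, Tween-20; compound pinned in; FRET-FV substrate; RT 20 min; Ex320/Em430; ΔFRET vs ADEP 5.8 microM, DMSO, no enzyme.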
IL-1B inflam inh: blocks inflammasome-driven IL-1 beta release; AID 743279; THP-1 LPS/ATP IL-1B secretion, AlphaLISA, 16 h; stronger effect = lower value; activity change, % at 57.5 µM; hit rate 4.7% among 360,000; in the data active = activity change below about -50%; inconclusive = mostly about -30% to -49%; also: % is scaled to controls: 0 for no effect and ±100 for the full control effect
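Secreted IL-1B measured by AlphaLISA bead assay after 16 h compound exposure of THP-1 cells; compounds (final up to 57.5 uM) added 1 h before LPS (250 ng/mL) and ATP (1.25 mM) stimulation; lower signal means less secretion.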
TDP1 cell noCPT: qHTS for Inhibitors of human tyrosyl-DNA phosphodiesterase 1 (TDP1): qHTS in cells in absence of CPT | DT40 Tdp1-/- hTDP1 cells, no CPT, ATP luminescence, 48 h | Potency, µM (series often up to 46.2 µM), for the others: at the highest dose activity change, negative = growth inhibition, actives largely listed as inhibitors | hit rate 15% among 420,000; also: potency is read from the fitted curve at half-maximal effect; % is scaled to controls: 0 for no effect and ±100 for the full control effect; nearly all actives have a fitted effect of over 55% in size
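Camptothecin absent (DMSO only). Human TDP1-complemented DT40 knockout cells, 400 cells/well, 37 °C for minimum 48 hr; ATP measured via CellTiter-Glo, 30 min dark incubation, luminescence.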
Numbers without * were called inactive; i = inactive; u = inconclusive; x = not tested or not shown; ! = a repeat was not active. Unless noted, calls follow the shape of the dose curve; as a rule, active = well fitted inhibition curve with a large enough effect; inconclusive = small, poorly fitted or top-dose-only effect; inactive = flat fitted curve, though single readings scatter.

SMILES	TDP1 cell CPT	D3 antag	DRD3 agonist	ClpP mod	IL-1B inflam inh	TDP1 cell noCPT
O=C1c2ccccc2C(=O)N1S(=O)(=O)c1ccccc1	-17%	8	-1	1%	33	19%
CCc1cc(=O)oc2cc(C)cc(OCC(=O)NC(Cc3ccc(Cl)cc3)C(=O)O)c12 (centres undefined)	4%	0	-22	5%	-17	-16%
CN1CCN(C(=O)CN(C)S(=O)(=O)c2ccc(F)cc2)CC1	24%	7	-9	x	9	25%
O=C(NCc1ccccc1C(F)(F)F)c1cccc2c1C(=O)c1ccc(N3CCC(N4CCCCC4)CC3)cc1S2(=O)=O	2.3µM*	12	6	-1%	-103*	3.7µM*
CCCCCCn1c(=O)n2n(c1=O)C[C@]1(OC(=O)NC3CC3)CN(S(=O)(=O)c3ccc(C)cc3)C[C@]1(O)C2	u	23	4	1%	19	12µM*
COc1ccc(OC)c(NC(=O)Cn2cnc3sc(C)c(S(=O)(=O)N4CCN(c5ccccc5OC)CC4)c3c2=O)c1	21µM*	x	3	0%	x	u
CC(C)c1ccc(NC(=O)C(NS(=O)(=O)c2ccc3c(c2)CCC(=O)N3)c2ccccc2)cc1 (centres undefined)	21µM*	x	-6	-1%	x	u
C=CCn1c(CSc2ccc(C)cc2)n[nH]c1=S	-24%	11	4	-1%	9	u
CCC(Cc1c(I)cc(I)c(N)c1I)C(=O)O (centres undefined)	4%	1	5	2%	67	9µM*!
COc1cc([N+](=O)[O-])ccc1N1C(=O)C2C3C=CC(C4CC34)C2C1=O (centres undefined)	-2%	8	4	x	20	u
COc1cc(C(C)=O)ccc1OCC(O)CN(CCO)Cc1ccccc1 (centres undefined)	-3%	1	5	1%	-3	-2%
O=C(Nc1cccc(F)c1)C1CCCN(C(=O)c2ccc(Cl)cc2)C1 (centres undefined)	21µM*	1	2	1%	-8	18µM*
COCCn1c(=NC(=O)CSCC(=O)N2CCOCC2)sc2ccccc21	-6%	-4	2	-1%	i	-7%
CN(CC(=O)Nc1ccc(N2CCOCC2)cc1)C(=O)c1cc(F)c(F)cc1Cl	8%	-8	9	x	-18	-8%
O=C(Nc1nc(-c2ccc(S(=O)(=O)N3CCCC3)cc2)cs1)C1COc2ccccc2O1 (centres undefined)	9.2µM*	27	1	-17%	-29	7.3µM*
CSCC[C@H](N)C(=O)N1CCC(C(=O)N[C@H](C)C(=O)NC(C)c2ccccc2)CC1 (some centres undefined)	21%	-13	-3	-2%	-13	1%
Cc1cc(C(=O)N2CCC2(C)C(=O)NS(=O)(=O)c2cccc(Cl)c2)nn1C (centres undefined)	-22%	26	7	1%	0	u
CC(C)(C)C(=O)NC(n1cnc2c(N3CCOCC3)ncnc21)C(Cl)(Cl)Cl (centres undefined)	-3%	-10	-6	x	74	-19%
O=C(Nc1ccncc1)c1sc2ccccc2c1Cl	u	7	-10	x	-55*	18µM*
CC(C)C(=O)N1CCCCCCN1C(=O)C(C)C	-3%	-19	-3	-2%	13	-26%
COCCNC(=O)Cn1cnc2sc(C)c(S(=O)(=O)N3CCN(c4ccccc4OC)CC3)c2c1=O	11%	-10	3	1%	13	-8%
Cc1ccc(C(=O)CNc2ccc(C)cc2C)cc1	23µM*	-18	-4	0%	-18	16µM*
COc1cc2c(C#CCCCO)c(-c3ccsc3)oc(=O)c2cc1OC	23µM*	35	-1	4%	-21	9.2µM*
OCCN1CCN(c2nc(-c3ccccc3)c3cc(Cl)ccc3n2)CC1	u	0	-14	-6%	-52*	23µM*
COc1ccc(NC(=O)Cc2nnc(SCC(=O)Nc3cc(C)ccc3OC)n2C)cc1	-12%	0	0	25µM*	0	-17%
SMILES	TDP1 cell CPT	D3 antag	DRD3 agonist	ClpP mod	IL-1B inflam inh	TDP1 cell noCPT
COc1cccc(CNC(=O)Cn2c(SCC(=O)Nc3ccc(C)c(C)c3)nc3ccccc32)c1	u	x	1	0%	x	u
Cc1c(CN(C)C(=O)c2sc3cc(Cl)ccc3c2Cl)cnn1C	15µM*	6	2	0%	u	21µM*
CCOC(=O)c1c(NC(=O)C2COc3ccccc3O2)sc2c1CC(C)(C)NC2(C)C (centres undefined)	13µM*	0	1	-3%	u	12µM*
COc1ccc(-c2ccc3c(c2)S(=O)(=O)c2cccc(C(=O)N4CCN(c5ccccn5)CC4)c2C3=O)cc1OC	18µM*	25	19	u	10	15µM*
COC(=O)c1ccc(Cn2nnc3c(=O)[nH]c(C4CCN(S(=O)(=O)c5cc(C)ccc5C)CC4)nc32)cc1	23µM*	11	-4	0%	18	u
CCN(CC)S(=O)(=O)c1cc(C(=O)Nc2cc(S(=O)(=O)N3CCOCC3)ccc2N2CCN(C)CC2)ccc1C	u	-1	0	-3%	-3	u
CC(=O)c1c(C)[nH]c(C(=O)OCC(=O)Nc2ccc(Cl)c(S(=O)(=O)N(C)C)c2)c1C	7.3µM*	11	0	3%	-29	9.2µM*
COc1ccccc1C(=O)NC(=O)CSc1nnc(C)s1	-5%	17	1	-1%	14	29%
Cc1ccccc1OCCN1C(=O)C(=O)c2cccc(C)c21	1.3µM*	11	-28	1%	-13	0.92µM*
CC(NC(=O)c1ccc([N+](=O)[O-])o1)C12CC3CC(CC(C3)C1)C2 (centres undefined)	u	-19	-7	x	-136*	u
CCCCCCC1CCC(C(=O)N2CCOCC2)CC1 (centres undefined)	u	8	-1	0%	43	u
CC(C)Nc1nnc(SCC(=O)Nc2ccc3c(c2)C(=O)c2ccccc2C3=O)s1	u	15	9	u	-11	18µM*
O=C(Nc1ccnc(=O)[nH]1)c1sc2ccccc2c1Cl	15µM*	8	-12	-4%	0	-16%
